Data on nine compounds can be found in PubChem BioAssay (NCATS).

Test [1] has as its target Alpha-galactosidase A (Homo sapiens) (UniProt P06280). The test can be described thus: Counterscreen for Glucocerebrosidase Inhibitors: qHTS Assay for Human alpha-Galactosidase at pH 4.5 (AID 992). Also: 0% is about no effect. The essentials: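 Enzyme at 2 nM final was combined with compound (0.7 nM to 77 uM) and 80 uM 4-methylumbelliferyl alpha-D-galactopyranoside in 50 mM citric acid, 0.005% Tween-20, pH 4.5. After 20 min at room temperature, fluorescence was read (Ex 365/Em 440 nm); AC50 came from Hill fits.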
(A counterscreen serves to expose hits that act by an unwanted route or on another target.)

The target of test [2] is alpha-glucosidase (Oryza sativa, rice) (UniProt Q653V4). Nature of the test: Counterscreen for Glucocerebrosidase Inhibitors: qHTS Assay for Rice alpha-Glucosidase at pH 5.0 (AID 997).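 Also: 0% = full activity with enzyme and -100% = basal without enzyme.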 The method, boiled down: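 Rice alpha-glucosidase (4 nM final) with 400 uM 4-methylumbelliferyl-alpha-D-glucopyranoside in citrate buffer pH 5.0, 20 min at room temperature, stopped at pH 10; fluorescence 365/440 nm, compounds 0.7 nM–77 uM, AC50 from Hill fits.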

The nature of test [3]: Validation of Assay for Modulators of Lamin A Splicing (AID 1459; active = well fitted curve in the direction sought with a large enough effect in the signal ratio; the % refers to the signal ratio;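 also: cells exposed to compound for two days before reading; 0% is about no effect; ratio rise marks activators and ratio drop marks inhibitors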). The method, boiled down:
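Splicing correction is reported by an EGFP-containing lamin A minigene in stably transfected S3 HeLa cells, while DsRed2 controls for viability and nonspecific signal. Cells are exposed to compounds for 48 hrs before the GFP over RFP ratio is taken.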

Test [4] is described as follows: qHTS Assay for Lipid Storage Modulators (AID 1519; calls by dose curve; as to activity change, negative = inhibition: % is scaled to controls: 0 for no effect and ±100 for the full control effect). To be noted: Drosophila S3 cells, BODIPY lipid droplet/cell ratio, laser cytometry, cells loaded with oleic acid; for activity change, negative = inhibition: at 57.5 µM (top of the series). The method, boiled down: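 Cells seeded at 5,000 per well were treated with compounds over a concentration series and loaded with oleic acid (400 uM, as added). Lipid droplet fluorescence (488 nm excitation, 500-530 nm channel) was read by laser-scanning cytometry and normalized to 20 uM Triacsin C.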
In general terms: Quantitative high-throughput screening tests each substance at several concentrations.

Test [5] addresses DNA repair nuclease/redox regulator APEX1 (Homo sapiens) (UniProt P27695). The test can be described thus: qHTS Validation Assay for Inhibitors of the Human Apurinic/apyrimidinic Endonuclease 1 (APE1) (AID 1705;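 also: TAMRA fluorescence gain over two minutes as APE1 cuts a quenched THF abasic duplex; % is scaled to controls: 0 for no effect and ±100 for the full control effect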). The essentials:
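Endonuclease activity of human APE1 is followed as dequenching when the enzyme incises a tetrahydrofuran abasic site in a short duplex labelled 5'-TAMRA/3'-BHQ-2 (50 nM final), after 15 min enzyme–compound preincubation at room temperature.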

Test [6] in a line: Counterscreen for APE1 Inhibitors: Fluorescent Dye Displacement Validation Assay (AID 1707).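 Also: plate controls were ThO with dsDNA and no compound for no effect and ThO without dsDNA for full effect.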 The method, boiled down: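 Thiazole Orange displacement from dsDNA: 250 nM ThO with 50 nM TAMRA-labelled abasic-site (tetrahydrofuran) duplex in 50 mM Tris-HCl pH7.5, 50mM NaCl, 2 mM MgCl2, 0.01% Tween-20. Loss of endpoint fluorescence (ex 480 nm, em 540 nm) flags DNA binders.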
Test [7] concerns the target Endonuclease 4 (Escherichia coli (strain K12)) (UniProt P0A6C1). Nature of the test: Counterscreen for APE1 Inhibitors: qHTS Validation Assay for Inhibitors of Endonuclease IV (AID 1708). Also: % is scaled to controls: 0 for no effect and ±100 for the full control effect. The essentials: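 E. coli EndoIV at 2 nM final, preincubated 15 min at room temperature with compound, then 50 nM TAMRA/BHQ-2 THF abasic-site duplex added. Buffer: 50 mM Tris-HCl pH 7.5, 50 mM NaCl, 2 mM MgCl2, 1 mM DTT, 0.01% Tween-20. Kinetic fluorescence increase, third minus first read.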

The nature of test [8]: qHTS for differential inhibitors of proliferation of Plasmodium falciparum line 7G8 (AID 1815).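 Also: parasite growth measured after three days of incubation; plate controls were vehicle wells for no effect and reference inhibitor wells for full effect.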
Test [9] in a line: qHTS for differential inhibitors of proliferation of Plasmodium falciparum line GB4 (AID 1816).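 Also: parasite growth measured after 72 h incubation; 0% = vehicle DMSO and -100% = reference inhibitor.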 To be noted: Potency: Plasmodium falciparum GB4 proliferation inhibition.
The nature of test [10]: qHTS for differential inhibitors of proliferation of Plasmodium falciparum line 3D7 (AID 1876).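 Also: parasite growth measured after three days of culture; 0% = vehicle wells and -100% = reference inhibitor wells.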
The nature of test [11]: qHTS for differential inhibitors of proliferation of Plasmodium falciparum line D10 (AID 1877).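 Also: parasites grown with compound for 72 h before DNA staining; plate controls were vehicle wells for no effect and reference inhibitor wells for full effect.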
[12] abbreviates: measured here: cell count channel max response.
Where [13] appears, read: measured here: lipid channel max response.

Where “and” joins values, the source holds several entries; their conditions need not be identical. Equal entries are not always repeated. Inconclusive results are not listed. Calls of active or inactive are those of the source. Unless noted, calls follow the shape of the dose curve; as a rule, active = well fitted curve in the direction sought with a large enough effect; inconclusive = small, poorly fitted or top-dose-only effect, or another doubt; inactive = no such curve, though single readings can be large; an effect the other way counts as inactive or inconclusive.

Alpha-galactosidase A (Homo sapiens), sequence (P06280 whole entry, looked up): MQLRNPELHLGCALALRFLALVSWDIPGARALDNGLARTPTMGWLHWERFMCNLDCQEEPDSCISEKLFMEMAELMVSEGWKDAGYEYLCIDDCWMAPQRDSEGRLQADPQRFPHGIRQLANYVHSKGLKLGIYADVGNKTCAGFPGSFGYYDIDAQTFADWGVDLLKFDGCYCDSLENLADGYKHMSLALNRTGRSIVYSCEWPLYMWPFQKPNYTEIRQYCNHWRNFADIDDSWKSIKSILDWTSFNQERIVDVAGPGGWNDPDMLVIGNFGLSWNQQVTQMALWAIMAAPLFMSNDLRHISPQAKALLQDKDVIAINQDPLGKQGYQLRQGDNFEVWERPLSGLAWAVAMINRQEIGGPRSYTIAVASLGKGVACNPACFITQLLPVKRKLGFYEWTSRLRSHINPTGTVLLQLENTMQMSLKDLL
DNA repair nuclease/redox regulator APEX1 (Homo sapiens), sequence (P27695 whole entry, looked up): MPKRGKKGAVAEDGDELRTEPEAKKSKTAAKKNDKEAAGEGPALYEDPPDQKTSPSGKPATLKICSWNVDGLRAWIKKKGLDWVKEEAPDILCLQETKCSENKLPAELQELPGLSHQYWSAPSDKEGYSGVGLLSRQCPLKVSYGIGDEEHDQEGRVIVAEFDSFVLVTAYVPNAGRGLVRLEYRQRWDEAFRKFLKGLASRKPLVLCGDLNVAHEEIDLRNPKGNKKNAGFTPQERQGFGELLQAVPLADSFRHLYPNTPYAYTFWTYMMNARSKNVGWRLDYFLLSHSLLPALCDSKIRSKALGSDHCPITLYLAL

Turning to `N[C@H](C(=O)O)[C@H](O)C(=O)O`, the compound was called inactive in [1], in test [2] and in test [3]. The activity change, negative = inhibition in test [4] was 1.02% (inactive). Moreover, the max response in [4] (setting [12]) was -11.9%; in [4] (setting [13]), -6.36%. For the same compound, the Potency entry in test [5], in test [6], in test [7], in [8], in test [9] and in [10] was “inactive” in each case. Besides, in test [11], the Potency result is “inactive”.
`Nc1nc2[nH]c(=O)cnc2c(=O)[nH]1`: the outcome in [1], in test [2] and in test [3] was inactive. Moreover, in test [4], the activity change, negative = inhibition is 0.27% (inactive). In addition, the max response in [4] (setting [12]) was found to be 60.5%; in test [4] (setting [13]) it was 55.1%. Besides, the Potency result in test [5], in test [6], in test [7], in test [8], in [9] and in test [10] was “inactive” in each case. In addition, the Potency entry in [11] is “inactive”.
`N[C@@H](CCC(=O)N[C@H](CSN=O)C(=O)NCC(=O)O)C(=O)O`: the compound was called inactive in [3]. Further, in test [4], the activity change, negative = inhibition was 0.446% (inactive). For the same compound, the max response was -20.1% in [4] (setting [12]) and -19.6% in [4] (setting [13]). Also, the Potency result in test [5], in [6], in test [7], in test [8], in [9] and in test [10] was “inactive” each time. For the same compound, the Potency result in test [11] was “inactive”.
On to `COCc1nc2c([nH]1)c(=O)n(C)c(=O)n2CC(C)C`, for which the compound was classed as inactive in test [1], in test [2] and in [3]. Further, in test [4], the activity change, negative = inhibition is 1.67% (inactive). The max response in test [4] (setting [12]) is -19.5%; in test [4] (setting [13]), -18.2%. Moreover, the Potency result in [5], in [6], in [7], in [8], in test [9] and in [10] was “inactive” in each case. The Potency result in test [11] was “inactive”.
Regarding `Cc1ccc([N+](=O)[O-])cc1S(=O)(=O)N(C)C`, the compound was classed as inactive in [1], in test [2] and in [3]. Further, in test [4], the activity change, negative = inhibition was -0.817% (inactive) and -0.0593% (inactive). Moreover, the max response was 1.19% and 66.8% in test [4] (setting [12]); 0.358% and 67% in test [4] (setting [13]). For the same compound, the Potency entry in test [5], in [6], in [7], in test [8], in test [9] and in [10] was “inactive” in each case. In addition, the Potency entry in [11] was “inactive”.
With `CC(N)=NCCCC[C@@H](N)C(=O)O`, the compound was classed as inactive in test [3]. Besides, the activity change, negative = inhibition in test [4] was -0.966% (inactive). In addition, the figures for the max response in [4] (setting [12]) and in test [4] (setting [13]) were 1.29% and 2.75%, respectively. Besides, the Potency entry in test [5], in test [6], in test [7], in test [8], in [9] and in [10] was “inactive” each time. In addition, the Potency result in test [11] was “inactive”.
Regarding `CC(N)=O`, the result in test [1], in test [2] and in [3] was inactive. Also, the activity change, negative = inhibition in test [4] is -0.907% (inactive). Besides, the max response in test [4] (setting [12]) was -17.4%; in [4] (setting [13]), -17.3%. Besides, the Potency entry in test [5], in test [6], in test [7], in test [8], in test [9] and in test [10] was “inactive” each time. The Potency result in test [11] is “inactive”.
For the compound `NC1CONC1=O` (stereo unspecified), in test [3], the call was inactive. Moreover, in test [4], the activity change, negative = inhibition is 9.95% (inactive) and 0.344% (inactive). In addition, the max response in test [4] (setting [12]) was 9.83% and -1.76%; in test [4] (setting [13]) it was 24% and -1.09%. Also, the Potency entry in test [5], in test [6], in test [7], in [8], in test [9] and in test [10] was “inactive” in each case. The Potency result in test [11] is “inactive”.
As for `NC(N)=[N+]1CCc2ccccc2C1`, the outcome in [1], in test [2] and in [3] was inactive. Moreover, the activity change, negative = inhibition in test [4] is 1.3% (inactive). In addition, the max response in test [4] (setting [12]) is 6.74%; in [4] (setting [13]), -12.8%. The Potency result in test [5], in test [6], in test [7], in [8], in test [9] and in test [10] was “inactive” each time. For the same compound, in test [11], the Potency result is “inactive”.
